CYP2C19 act: human CYP2C19 activators, primary screen, biochemical, luminescence. Cytochrome P450 2C19 (Homo sapiens), P33261. 96,000 tested, under 10 active. recombinant CYP2C19, luciferin-H EGE luminescence; stronger effect = higher value; 0 = fully inhibited enzyme, 1 = untreated enzyme. activation factor at 5 µM;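 active = activation factor of at least 2 at 5 µM in the primary screen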;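 note: 0 = wells with 2.5 mM tranylcypromine and 1 = vehicle-only wells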
Target sequence (P33261 whole entry, looked up): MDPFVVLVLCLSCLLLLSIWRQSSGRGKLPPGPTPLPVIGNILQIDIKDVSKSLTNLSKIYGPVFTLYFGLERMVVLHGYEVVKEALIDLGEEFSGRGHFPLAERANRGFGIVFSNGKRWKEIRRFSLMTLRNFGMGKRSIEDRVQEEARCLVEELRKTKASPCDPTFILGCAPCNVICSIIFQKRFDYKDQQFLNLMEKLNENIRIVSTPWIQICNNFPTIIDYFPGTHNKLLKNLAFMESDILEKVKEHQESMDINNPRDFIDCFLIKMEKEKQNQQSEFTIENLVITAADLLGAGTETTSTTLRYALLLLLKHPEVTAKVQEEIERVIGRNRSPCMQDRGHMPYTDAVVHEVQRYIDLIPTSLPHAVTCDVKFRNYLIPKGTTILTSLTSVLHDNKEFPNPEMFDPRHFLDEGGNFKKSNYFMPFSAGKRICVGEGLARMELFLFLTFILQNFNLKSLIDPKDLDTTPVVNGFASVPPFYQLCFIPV
MRP-1 activ: H69AR viability gain despite doxorubicin, primary screen, MRP-1 activator project, H69AR cells, CellTiter-Glo | viability increase, % at 10 µM | 0.61% of 140,000 active | viability rescue | AID 799, 2007;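 active = viability gain under doxorubicin at or above a set limit, the compound median plus 3 SD, cut at about 4.7% in these data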;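 note: MRP-1 overexpressing cells given doxorubicin 25 µM after compound pretreatment; 18-22 h compound pretreatment then 72 h with doxorubicin before readout; 0% = doxorubicin-only wells and 100% = vehicle-treated cells without doxorubicin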
MRP resist rev: reversal of MRP1-mediated doxorubicin resistance, primary screen, H69AR cells, doxorubicin co-treatment | AID 602, 2007 | differential viability (reversal), % at 10 µM | H69AR cells + 2 uM doxorubicin, CellTiter-Glo, 72 h | 0.04% of 85,000 active;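 active = viability drop by adding the cancer drug above about 55%, with treated viability meeting a 40% cutoff, limit read from the data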;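 note: viability without doxorubicin minus viability with 2 µM doxorubicin for each compound; larger differential means the compound sensitizes cells more to doxorubicin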
CYP2C9 inhib: blockers of cytochrome P450 2C9 activity – biochemical, luminescence, ADME assay, primary screen | P11712 | CYP2C9 Supersomes, luciferin-H conversion | inhibition, % at 5 µM | 20% of 96,000 active | AID 777, 2007;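 active = blocking of liver enzyme CYP2C9 beyond about 50% at 5 µM, limit read from the data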
CYP2C19 inhib: blockers of cytochrome P450 2C19 activity – biochemical, luminescence, ADME assay, primary screen. 21% of 96,000 active. CYP2C19 Supersomes, luciferin-H EGE luminescence, 30 min. P33261. AID 778, 2007. inhibition, % at 5 µM;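 active = CYP2C19 inhibition above a set limit at 5 µM in the primary screen, cut at about 50% in these data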;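 note: plate controls were negative control wells for no effect and 2.5 mM tranylcypromine positive control for full effect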
CYP2C9 act: human CYP2C9 activators, primary screen, biochemical, luminescence; Cytochrome P450 2C9 (Homo sapiens), P11712; recombinant CYP2C9, luciferin-H conversion; stronger effect = higher value; factor 1 = untreated enzyme, 0 = blocked; activation factor at 5 µM; 1.4% of 96,000 active; AID 1024, 2008;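 active = activation factor of 2 or more for CYP2C9 at a 5 µM dose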;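 note: 0 = sulfaphenazole-blocked wells and 1 = vehicle-only wells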
Active calls of the source: *; · = no result shown. Most compounds without a hit are left out; they make up all but 21% or so of the library.

SMILES	CYP2C19 act	MRP-1 activ	MRP resist rev	CYP2C9 inhib	CYP2C19 inhib	CYP2C9 act
Cc1ccc(OCCNc2cc(N3CCN(CCO)CC3)ccc2[N+](=O)[O-])cc1C	·	-4	·	·	·	·
Cc1ccccc1NC(=O)CNc1ccccc1C(=O)NCc1ccco1	0.3	-1	17	24	68*	0.8
CCCS(=O)(=O)n1nc(-c2ccc(OC)cc2)cc1N	0.1	-1	9	87*	94*	0.1
FC(F)(F)c1cccc(NC(=S)NCc2ccccc2)c1	0.4	-2	·	-88	63*	1.9
Cc1cccc(-c2noc(-c3cc4ccccc4oc3=O)n2)c1	0.7	1	·	1	27	1
Cc1ccc(C)c2[nH]c(=O)c(CCNC(=O)C(C)(C)C)cc12	0.7	4	·	7	34	0.9
O=C(CSc1nc(-c2ccco2)cc(C(F)(F)F)n1)N1CCN(c2cccc(Cl)c2)CC1	·	2	5	·	·	·
CCC(C)N(C(=O)Cn1nnc2ccccc21)C(C(=O)Nc1ccc(F)cc1)c1cccc(OC)c1 (centres undefined)	0.7	1	·	19	27	0.8
COC(=O)c1c(NC(=O)CSc2nnc3ccccn23)sc2c1CCC2	·	-2	·	·	·	·
CCSc1ccccc1C(=O)NCc1ccc2c(c1)OCO2	0	-1	·	37	99*	0.6
Cc1ccccc1NC(=O)CN(C)S(=O)(=O)c1cccc2cccnc12	0.3	-1	6	88*	72*	0.1
CCOC(=O)c1nnn(-c2nonc2N)c1CN(CC)c1ccccc1	0	-1	9	89*	99*	0.1
CC(NC(=S)Nc1ccc(Cl)cc1)C(c1ccccc1)N1CCOCC1 (centres undefined)	·	-4	·	·	·	·
COc1ccc(CC(=O)OCC(=O)NCCc2ccccc2)cc1OC	·	0	·	·	·	·
Cc1cc(NCc2ccco2)n2ncnc2n1	·	-1	·	·	·	·
CN(C(=O)Cn1nnc(-c2cccc(C(F)(F)F)c2)n1)C1CCCCC1	0.9	-1	2	-79	9	1.8
COc1ccc(Cc2nc(-c3ccccn3)no2)cc1	0.8	-2	0	4	25	1
COc1ccccc1CNn1c(-c2cccc(C)c2)nc2ccccc2c1=O	0	-1	1	86*	97*	0.1
O=C(N/C(=C/c1cccs1)c1nc2ccccc2[nH]1)c1ccccc1	0.7	-2	·	22	27	0.8
CCN(CC)C(=O)COc1cccc2ccccc12	0.1	-4	2	-266	93*	3.7*
COCc1cc(C)nc(OCC(=O)N/N=C/c2cc(C)n(-c3c(C)cccc3C)c2C)c1C#N	0.7	-4	·	83*	28	0.2
COc1ccc(NC(=O)Cc2nc3ccccc3[nH]2)cc1	0.3	0	7	26	67*	0.7
CCC(c1nnnn1C(C)C)N1CCN(C2CCCC2)CC1 (centres undefined)	1.1	0	-9	0	-10	1
CC(=O)Nn1cnc2c(c1=O)C1(CCCC1)Cc1ccccc1-2	0.1	-2	5	62*	88*	0.4
CC1CCCN(S(=O)(=O)c2ccccc2[N+](=O)[O-])C1 (centres undefined)	·	-3	·	·	·	·
SMILES	CYP2C19 act	MRP-1 activ	MRP resist rev	CYP2C9 inhib	CYP2C19 inhib	CYP2C9 act
Cc1ccc(C(=O)NCCc2ccncc2)cc1	0.5	-2	9	29	51*	0.7
C/C(=N\OCC(=O)NC12CC3CC(CC(C3)C1)C2)c1cc2ccccc2o1	·	1	·	·	·	·
Cc1c(NS(=O)(=O)c2ccccc2)c(=O)n(-c2ccccc2)n1C	0.5	-3	3	22	53*	0.8
COC(=O)c1sccc1-c1ccc(/C=N/OC(=O)c2ccccc2)o1	1	2	·	18	5	0.8
COC(=O)NCCOC(=O)N(O)c1ccc(Br)cc1	0.3	1	·	2	68*	1
CCCn1c(SCC(=O)Nc2nnc(-c3ccccc3)s2)nnc1-c1ccccn1	0.3	-2	16	71*	73*	0.3
COc1ccc(CNc2oc(-c3ccccc3)nc2C#N)cc1	0.7	-1	6	84*	27	0.2
COc1cccc2cc(-c3csc(CCn4nc(C)cc4C)n3)c(=O)oc12	0.2	0	3	66*	82*	0.3
COc1ccc(NC2CS(=O)(=O)CC2NCc2ccccc2)cc1 (centres undefined)	·	-1	14	·	·	·
O=C(Nc1ccccc1C(=O)OCC(=O)c1c[nH]c2ccccc12)c1ccco1	·	-2	·	·	·	·
O=C(c1cc([N+](=O)[O-])cc([N+](=O)[O-])c1)N1CCOCC1	·	0	·	·	·	·
O=C(O)C1C(c2ccccc2)C(C(=O)Oc2ccc(O)cc2)C1c1ccccc1 (centres undefined)	0.9	0	6	80*	11	0.2
CCOc1ccc(S(=O)(=O)Nc2ccc(S(=O)(=O)N3CCOCC3)cc2)cc1	0.8	-2	-12	60*	22	0.4
CC(C)n1c(SCc2ccc(Cl)cc2)nc2c1c(=O)[nH]c(=O)n2C	0.5	-3	-3	50	50*	0.5
O=C(CN1C(=O)/C(=C\c2ccc(F)cc2)Oc2ccccc21)NCc1ccco1	·	-5	·	·	·	·
CC1CC(=O)C2=C(C1)Nc1ccccc1SC2c1ccc(F)cc1 (centres undefined)	·	0	·	·	·	·
CCOc1ccc2nc3c(cc2c1)CN(CCOC)C(=NC)S3	·	-2	7	·	·	·
O=C(COC(=O)c1c[nH]c(=O)[nH]c1=O)NCc1ccccc1	1.2	0	·	4	-18	1
Cn1nnc(NC(=O)C(c2ccccc2)c2ccccc2)n1	0.6	-1	·	84*	41	0.2
COc1ccccc1NC(=O)C1=C(C)NC(SCC(=O)c2ccccc2)=C(C#N)C1c1ccco1 (centres undefined)	0.5	-1	-25	78*	55*	0.2
Cc1ccc(C(=O)N2CCN(C(=O)c3ccc(C)c(C)c3)C(C)C2)cc1C (centres undefined)	·	·	0	·	·	·
Cc1ccc(-c2cc(C(F)F)nc(NCC3CCCO3)n2)cc1 (centres undefined)	·	2	1	·	·	·
COc1ccc(CCNC(=O)CN2CCC(C)CC2)cc1OC	0.6	0	·	4	37	1
Cc1ccc(CNC(=O)C2CCCN(S(=O)(=O)c3c(C)[nH]c(=O)[nH]c3=O)C2)cc1 (centres undefined)	·	-1	·	·	·	·
